# Screening data (PubChem BioAssay)
# In the library only some 0.84% were active in any assay of this set; here they are far more common.
# PPARg SRC-2 ag: agonists of SRC-2 recruitment by human PPARgamma | P37231 | PPARgamma LBD-SRC-2 recruitment, biochemical | activation, % at 8 µM | actives 0.34% (n = 200,000); in the data active = activation above about 22%;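 also: 0% = vehicle and 100% = reference agonist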
# Target sequence (P37231 whole entry, looked up, the tested form may be a part): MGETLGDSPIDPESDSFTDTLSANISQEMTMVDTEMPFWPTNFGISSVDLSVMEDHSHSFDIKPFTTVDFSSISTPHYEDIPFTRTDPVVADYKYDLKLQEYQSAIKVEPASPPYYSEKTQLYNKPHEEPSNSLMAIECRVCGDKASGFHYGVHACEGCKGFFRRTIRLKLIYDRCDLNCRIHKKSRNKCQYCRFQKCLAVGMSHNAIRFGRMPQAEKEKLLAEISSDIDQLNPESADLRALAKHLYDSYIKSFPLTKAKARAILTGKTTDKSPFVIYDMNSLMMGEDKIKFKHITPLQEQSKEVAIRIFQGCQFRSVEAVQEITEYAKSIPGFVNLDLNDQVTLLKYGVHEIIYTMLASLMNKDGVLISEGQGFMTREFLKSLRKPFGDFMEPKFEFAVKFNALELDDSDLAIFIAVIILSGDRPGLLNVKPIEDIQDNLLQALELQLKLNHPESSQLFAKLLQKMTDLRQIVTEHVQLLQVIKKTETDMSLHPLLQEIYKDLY
# PPARg SRC-3 ag: PPARgamma-driven SRC-3 recruitment agonism | biochemical PPARgamma/SRC-3 coactivator recruitment assay | activation, % at 8 µM | actives 0.26% (n = 200,000) | AID 731; in the data active = activation above about 23%;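 also: 0% = DMSO and 100% = reference agonist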
# SRC2 TRFRET art: TR-FRET artefact, counter-screen to PPARgamma/SRC-2 agonist assay; stronger effect = higher value; actives 0.4% (n = 200,000); TR-FRET ratio at 8 µM; AID 1049
# SRC1 TRFRET art: TR-FRET artefact, counter-screen to PPARgamma/SRC-1 agonist assay; TR-FRET detection artefact counter-screen, emission ratio; stronger effect = higher value; TR-FRET ratio at 8 µM; AID 1051; actives 0.34% (n = 99,000); in the data active = TR-FRET ratio above about 2300
# SRC3 TRFRET art: flags TR-FRET format artefacts in PPARgamma SRC-3 recruitment agonist screen; TR-FRET ratio at 8 µM; TR-FRET artefact counter-screen, PPARgamma/SRC-3 format; stronger effect = higher value; actives 0.39% (n = 99,000); AID 1048
# PPARg SRC1 recr: agonists of human PPARgamma SRC-1 coactivator recruitment; AID 631; P37231; actives 0.41% (n = 200,000); activation, % at 8 µM; PPARgamma-SRC-1 coactivator recruitment biochemical assay; in the data active = activation above about 19%;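 also: 0% = DMSO and 100% = reference agonist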
# * hit, by the source's call; / = no result shown. Rule as the data show it, unless noted: active = TR-FRET ratio above about 2000; inactive = the rest.
SMILES,PPARg SRC-2 ag,PPARg SRC-3 ag,SRC2 TRFRET art,SRC1 TRFRET art,SRC3 TRFRET art,PPARg SRC1 recr
Cc1cnc(NC(=O)c2ccncc2)s1,-2,-2,1181,1821,1433,-5
O=C(NC1CCCCC1)C1c2ccccc2C(=O)N1Cc1ccc2c(c1)OCO2 (stereo unspecified),19,2,1652,1883,1825,7
CC1CC(C(F)(F)F)n2nc(C(=O)O)cc2N1 (stereo unspecified),0,-15,1390,/,/,-5
CC(=O)c1cnc(-c2ccccn2)s1,-2,2,1664,1816,1464,4
COc1ccc(C2CC(c3ccccc3)=NN2C(=S)Nc2ccccc2)cc1 (stereo unspecified),22,14,2014*,2274,2233*,14
CCOc1ccc(-c2csc(Cn3c(CN4CCN(C)CC4)nc4ccccc4c3=O)n2)cc1,8,5,1596,1818,1613,2
CCOc1ccc(N2CSC3=C(C#N)C(c4ccco4)CC(=O)N3C2)cc1 (stereo unspecified),25*,17,1814,/,/,6
O=C(c1ccco1)N1N=C(c2ccc(Cl)cc2)CC1(O)C(F)(F)F (stereo unspecified),3,6,1680,1753,1690,5
O=C1CSC2=NCN(c3ccc4c(c3)OCO4)CN12,-8,-5,1524,/,/,2
c1ccc(-n2ncc3c(NCc4cccs4)ncnc32)cc1,9,5,1716,1950,2147*,8
COc1ccc(C2=NN(c3nc(-c4ccccc4)c(CC(=O)O)s3)C(c3ccco3)C2)cc1 (stereo unspecified),1,14,1644,2061,2153*,7
[O-]/C(=C(\C(=S)Nc1ccccc1F)[n+]1ccccc1)c1ccc(-c2ccccc2)cc1,9,1,1913,2348*,1857,1
O=C(N/N=C/c1ccc(O)cc1)c1csc2ccccc12,1,-1,1408,/,/,46*
COc1ccccc1CN(C)C(=O)c1ccc2c(c1)NC(=O)CS2,8,48*,1488,/,/,-4
O=C(CCNC(=O)c1ccc([N+](=O)[O-])cc1)Nc1ccc(N2CCOCC2)cc1N1CCOCC1,5,-3,1732,2042,1672,4
CCN(CC)c1ccc(NC(=O)c2ccccc2F)cc1S(=O)(=O)Nc1ccccc1OC,4,5,1726,1982,2056*,0
COC(=O)c1nn(-c2ccccc2)c(Sc2ccc(Br)cc2)c1/C=N/O,3,5,1598,/,/,7
c1ccc(-c2oc3ncnc(NCCCN4CCOCC4)c3c2-c2ccccc2)cc1,1,7,1628,/,/,24*
O=C(Nc1ccc(N2CCOCC2)cc1)Nc1ccc2nsnc2c1,11,9,1863,2437*,1642,7
Cc1c(Cl)cccc1Nc1nc(N)nc(CSC(=S)N2CCOCC2)n1,6,3,1605,1760,1686,4
Cc1ccc(C(=O)Nc2ccc(N3CCCC3)cc2)cc1,5,6,1744,1942,1531,22*
O=C1CCCN2N=C(SCC(=O)N3N=C(c4ccc(Br)cc4)CC3c3ccc(F)cc3)SC2=N1 (stereo unspecified),-2,-3,2012*,2131,2326*,-4
CCOC(=O)CS(=O)(=O)c1ccc(O)cc1,0,3,1582,1801,1704,21*
Cc1ccnc(SCC(=O)Nc2sc3c(c2C#N)CCC(C(C)(C)C)C3)n1 (stereo unspecified),9,5,1547,/,/,2
Cc1cc(N2C(=O)C(O)=C(C(=O)c3cccs3)C2c2cccc(O)c2)no1 (stereo unspecified),6,-4,1443,/,/,-2
SMILES,PPARg SRC-2 ag,PPARg SRC-3 ag,SRC2 TRFRET art,SRC1 TRFRET art,SRC3 TRFRET art,PPARg SRC1 recr
COc1ccc2sc3c(=O)[nH]c4ccccc4c3c2c1,1,8,1611,/,/,145*
O=C(c1cn(-c2ccccc2)nc1-c1cccs1)N1CCN(c2ccc(F)cc2)CC1,3,12,2165*,/,/,12
Cc1cc(NC(=O)CN2C(=O)NC3(CCC(C)CC3)C2=O)no1 (stereo unspecified),22*,5,1764,2022,1468,5
Cc1cc(NC(=O)CCSc2ccc(Cl)cc2)no1,7,7,1493,2042,1554,16
FC(F)(F)c1nc(=S)c2ccccc2[nH]1,27*,21,2366*,2370*,2198*,23*
Cc1ccc(-c2nnc(NCc3nc4ccccc4[nH]3)c3ccccc23)cc1S(=O)(=O)N1CCCCC1,5,0,1948,2094,2547*,5
COc1cc(NC(=S)Nc2ccc(N(C)C(C)=O)cc2)cc(OC)c1,15,4,1712,2003,1704,0
CCOc1cc(CNc2ccc(N3CCCC3)cc2)cc(Cl)c1OC,16,5,2050*,2142,1773,11
C/C(=N\NC(=O)c1sccc1-n1cccc1)c1cccs1,2,1,1686,1652,1496,2
O=C(NN1C(=O)c2ccc(-c3ccc4c(c3)C(=O)N(NC(=O)c3cccnc3)C4=O)cc2C1=O)c1cccnc1,5,11,1557,1745,1713,7
COc1cccc(C(=O)Nc2ccc(-c3nc4ccccc4o3)c(O)c2)c1,9,-5,2264*,/,/,3
COc1ccc(N2C(=O)C(CC(=O)Nc3ccccc3)N(Cc3ccccn3)C2=S)cc1 (stereo unspecified),-5,6,1853,2105,1535,11
c1ccc2c(c1)CC/C2=N/Nc1nc2ccccc2[nH]1,5,8,1668,1819,1717,22*
N#CC1=C2SCN(c3ccccc3)CN2C(=O)CC1c1cccs1 (stereo unspecified),19,18,2021*,/,/,7
CCOC(=O)C1CCN(CCC(=O)Nc2ccc(C)c(C)c2)CC1,-3,3,1537,2091,1352,22*
O=C(CCN1C(=O)c2ccccc2C1=O)Nc1ccc(-c2nc3ccccc3o2)cc1,-4,-15,1271,/,/,19*
COc1ccc(C(=O)NNC(=O)CSc2nnc(C)n2CC2CCCO2)cc1 (stereo unspecified),14,4,1758,1820,1482,14
CNC(=S)N1N=C(c2ccc(C)cc2)CC1c1ccc(OC)c(OC)c1 (stereo unspecified),-1,1,1450,1680,1440,0
COc1ccccc1C(=O)N/C(=C\c1ccc2c(c1)OCO2)C(=O)NCCc1nc2ccccc2[nH]1,-2,4,1659,1805,1492,1
O=C(/C=C/c1ccc(Cl)cc1)Nc1ccccc1N1CCOCC1,-3,5,1603,1786,1475,-2
CCOc1ccc(-c2n[nH]c(=S)o2)cc1,6,6,1808,2049,1733,16
CC1CCc2sc(C(=O)Nc3nnc(SCc4ccc(F)cc4)s3)cc2C1 (stereo unspecified),3,19,2241*,/,/,16
